The source of these data is ChEMBL document CHEMBL3988442, “University of Dundee, Small-Polar-MMV Screening Library” (2021).

In this assay the target is T1, Methionyl-tRNA synthetase, putative (Leishmania donovani (strain BPK282A1)) (UniProt E9BF75).
T1 sequence (whole entry): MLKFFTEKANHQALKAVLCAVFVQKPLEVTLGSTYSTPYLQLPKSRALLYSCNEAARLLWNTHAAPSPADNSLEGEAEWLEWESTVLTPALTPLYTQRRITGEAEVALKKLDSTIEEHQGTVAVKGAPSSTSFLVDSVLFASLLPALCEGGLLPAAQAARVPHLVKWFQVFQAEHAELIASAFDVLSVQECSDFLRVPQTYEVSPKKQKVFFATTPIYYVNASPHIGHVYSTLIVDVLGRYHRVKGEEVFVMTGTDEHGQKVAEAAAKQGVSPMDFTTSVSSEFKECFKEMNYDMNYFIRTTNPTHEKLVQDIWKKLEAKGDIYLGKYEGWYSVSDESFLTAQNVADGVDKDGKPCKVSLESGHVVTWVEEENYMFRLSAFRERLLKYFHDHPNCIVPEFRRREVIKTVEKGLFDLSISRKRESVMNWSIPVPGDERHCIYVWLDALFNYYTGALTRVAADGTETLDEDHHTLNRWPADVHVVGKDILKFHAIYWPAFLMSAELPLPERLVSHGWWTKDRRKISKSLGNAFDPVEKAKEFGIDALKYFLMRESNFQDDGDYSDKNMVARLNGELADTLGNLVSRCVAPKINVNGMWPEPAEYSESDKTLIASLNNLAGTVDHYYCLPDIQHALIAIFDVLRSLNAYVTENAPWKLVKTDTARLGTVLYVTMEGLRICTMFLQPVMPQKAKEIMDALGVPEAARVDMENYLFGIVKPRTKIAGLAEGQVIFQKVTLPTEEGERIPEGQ
Briefly: Leishmania donovani Methionine tRNA synthetase (LdMetRS):v7. Dose response assay. Type of assay: functional. Set-up: conc 80 nM, time 150 minutes.

In the case of `CC(C)C[C@H](N)COc1ccccc1-c1ccccc1`, the PXC50 is, setting by setting: (MAX_EFFECT 19.82942431) under 4; (MAX_EFFECT 21.32505176) under 4.

Consider `CC(C)C[C@H](N)COc1ccccc1-c1ccn(C)n1`, for which the PXC50 by setting is: (MAX_EFFECT 7.660455487) under 4; (MAX_EFFECT 10.87420043) under 4.

As for `Cc1nc(N2CC[C@@H](O)C2)c2c(-c3cccs3)csc2n1`, the PXC50 runs as follows: (MAX_EFFECT -2.07253886) under 4; (MAX_EFFECT -3.723404255) under 4.

Turning to `Cc1cc(C(F)(F)F)nc(CCNc2nc(C)nc3sccc23)n1`, the PXC50 is under 4 (MAX_EFFECT 8.838383838) and under 4 (MAX_EFFECT 11.2244898).

For `Cc1nc(N2CCCC(N)CC2)c2ccsc2n1` (configuration not stated), the PXC50 is, setting by setting: (MAX_EFFECT 0.0) under 4; (MAX_EFFECT 3.10880829) under 4.

Take `N[C@H]1CCOc2c(Cl)cc(Cl)cc21`: the PXC50 is under 2.7 (MAX_EFFECT 2.517162471) and under 2.7 (MAX_EFFECT 3.676470588).

In the case of `Cc1nnc(NCC2(c3ccccc3)CCC2)c(C#N)c1C`, the PXC50 by setting is: (MAX_EFFECT 19.71830986) under 4; (MAX_EFFECT 20.92592593) under 4.

Regarding `Cn1ncc2c(OCCO)nc(Nc3ccc(F)c(F)c3)nc21`, the PXC50 runs as follows: (MAX_EFFECT 18.30188679) under 4; (MAX_EFFECT 21.91780822) under 4.

As for `CCOC(=O)N1CCN(c2nc(C)nc3sc4c(c23)CCCC4)CC1`, the PXC50 (MAX_EFFECT 14.58333333) was under 4 and the PXC50 (MAX_EFFECT 16.22807018) is under 4.

Take `O=C(NCC1CCCCC1)c1cc(=O)c2cc[nH]c(=O)c2o1`: the PXC50 is, setting by setting: (MAX_EFFECT 5.901116427) under 4; (MAX_EFFECT 6.333973129) under 4.

Consider `CCc1nc(NCCO)c2cc(CC)sc2n1`, for which the PXC50 is under 4 (MAX_EFFECT 6.532663317) and under 4 (MAX_EFFECT 10.07371007).

Take `CCOCCN(CCOCC)c1nc(C)nc2sccc12`: the PXC50 by setting is: (MAX_EFFECT 12.27154047) under 4; (MAX_EFFECT 15.66579634) under 4.

In turn, `Cc1nc(N2CCNC(=O)CC2)c2c(CC(C)C)csc2n1` returned a PXC50 (MAX_EFFECT 6.557377049) of under 4 and a PXC50 (MAX_EFFECT 9.625668449) of under 4.

For the compound `Cc1cc(C(F)(F)F)nc(NCCc2ccccc2)n1`, the PXC50 was under 4 (MAX_EFFECT 6.557377049) and under 4 (MAX_EFFECT 10.16042781).

With `COc1ccc(-c2cc(C(F)(F)F)nc(N3CCCC3)n2)cc1`, the PXC50 was under 4 (MAX_EFFECT 5.85106383) and under 4 (MAX_EFFECT 7.772020725).

Compound `O=C(CO)N1CCC(F)(F)C2(CCN(c3ccccc3)C2)C1` (configuration not stated) displayed a PXC50 (MAX_EFFECT 15.37037037) of under 4 and a PXC50 (MAX_EFFECT 18.30985915) of under 4.

Regarding `Cc1sc2nc(C(F)(F)F)nc(N3CCC(NS(C)(=O)=O)CC3)c2c1C`, the PXC50 is, setting by setting: (MAX_EFFECT 0.0) under 4; (MAX_EFFECT 1.305483029) under 4.

Turning to `Cc1nccn1CCCn1cncc1-c1ccc2c(c1)CCCN2C`, the PXC50 was under 4 (MAX_EFFECT 9.523809524) and under 4 (MAX_EFFECT 19.43925234).

With `Cc1cc2c(N3CCC(C(N)=O)CC3)nc(-c3cccnc3)nc2s1`, the PXC50 was under 4 (MAX_EFFECT 10.38251366) and under 4 (MAX_EFFECT 13.36898396).

Turning to `Cc1cc(C(F)(F)F)nc(N(C)Cc2c(C)noc2C)n1`, the PXC50 was under 4 (MAX_EFFECT 10.44386423) and under 4 (MAX_EFFECT 10.70496084).

`Cc1nc(N[C@@H](CC(C)C)C(=O)O)c2c3c(sc2n1)CCCC3`: the PXC50 was under 4 (MAX_EFFECT 23.93617021) and under 4 (MAX_EFFECT 24.87046632).

`CCN(CC)C(=O)CN(C)c1nc(C)nc2sc(-c3ccccc3)cc12`: the PXC50 reads like this: (MAX_EFFECT 23.46666667) under 4; (MAX_EFFECT 30.15873016) under 4.

Regarding `Cc1sc2nc(C(F)(F)F)nc(N3CCN(C)CC3)c2c1C`, the PXC50 runs as follows: (MAX_EFFECT 6.788511749) under 4; (MAX_EFFECT 7.049608355) under 4.

Consider `Cc1nc(NCCNC(=O)c2ccccc2)c2c3c(sc2n1)CCCC3`, for which the PXC50 is, setting by setting: (MAX_EFFECT 14.39393939) under 4; (MAX_EFFECT 19.3877551) under 4.

On to `Cc1nc(NCCC(C)C)c2c3c(sc2n1)CCCC3`, for which the PXC50 is under 4 (MAX_EFFECT 30.4) and under 4 (MAX_EFFECT 33.86243386).

As for `Cc1nc(N2CCN(c3ccccn3)CC2)c2c3c(sc2n1)CCCC3`, the PXC50 is under 4 (MAX_EFFECT 22.61306533) and under 4 (MAX_EFFECT 22.85012285).

Take `Cc1cc(C(=O)NC2CCCC2)cn2c(N3CCN(S(C)(=O)=O)CC3)ccc12`: the PXC50 is 4.67 (BOTTOM 3.715191159, HILLSLOPE 1.052339001, MAX_EFFECT 54.38596491, TOP 65.94212945) and under 4 (MAX_EFFECT 46.875).

With `CCOC(=O)c1sc2nc(C)nc(NC3CCN(C4CC4)CC3)c2c1C`, the PXC50 is under 4 (MAX_EFFECT 19.59798995) and under 4 (MAX_EFFECT 24.32432432).

For `CC(=O)NCc1nnc2n1CCN(c1nc(C)nc3sccc13)CC2`, the PXC50 is, setting by setting: (MAX_EFFECT 6.527415144) under 4; (MAX_EFFECT 9.921671018) under 4.

On to `FC1(F)CCN(Cc2ccncc2)CC12CCN(c1cccnc1)C2` (configuration not stated), for which the PXC50 reads like this: (MAX_EFFECT 5.981308411) under 4; (MAX_EFFECT -0.453514739) under 4.

For the compound `COCCNc1nc(C)nc2sc3c(c12)CCCC3`, the PXC50 is, setting by setting: (MAX_EFFECT 3.174603175) under 4; (MAX_EFFECT 4.266666667) under 4.

In the case of `CN1CCN(C(=O)CNC(=O)c2ccc3ccc(N4CCN(S(C)(=O)=O)CC4)n3c2)CC1`, the PXC50 runs as follows: (BOTTOM 0.0904, HILLSLOPE 2.137945772, MAX_EFFECT 50.23923445, TOP 52.555747) 4.83; (BOTTOM 3.391781155, HILLSLOPE 3.900764743, MAX_EFFECT 59.59780622, TOP 59.91227163) 4.76.

With `CS(=O)(=O)N1CCN(c2ccc3ccc(C(=O)N4CCCC4)cn23)CC1`, the PXC50 was 4.86 (BOTTOM 0.156945579, HILLSLOPE 1.857683392, MAX_EFFECT 58.30188679, TOP 61.51792395) and 4.95 (BOTTOM 4.583304472, HILLSLOPE 3.359740299, MAX_EFFECT 56.16438356, TOP 53.05051886).

On to `COCCNc1nc(-c2cccnc2)nc2sc(C)c(C)c12`, for which the PXC50 by setting is: (BOTTOM 0.74162584, HILLSLOPE 1.235225767, MAX_EFFECT 62.1761658, TOP 100.0) 4.17; (BOTTOM 1.893882354, HILLSLOPE 1.640156685, MAX_EFFECT 57.9787234, TOP 75.89886764) 4.31.

As for `CC(C)NC(=O)c1ccc2ccc(N3CCN(S(C)(=O)=O)CC3)n2c1`, the PXC50 runs as follows: (BOTTOM 1.200641937, HILLSLOPE 2.342552546, MAX_EFFECT 57.54716981, TOP 55.68048652) 4.88; (BOTTOM 2.289724742, HILLSLOPE 1.802731874, MAX_EFFECT 51.59817352, TOP 52.80479707) 4.95.

Regarding `COCCNc1nc(-n2nc(C)cc2C)nc2sc3c(c12)CCCC3`, the PXC50 (BOTTOM 1.301145561, HILLSLOPE 1.464534306, MAX_EFFECT 52.38095238, TOP 100.0) was found to be 4.33 and the PXC50 (BOTTOM -0.0791, HILLSLOPE 1.372664479, MAX_EFFECT 81.02766798, TOP 100.0) came out at 4.48.

As for `CC(=O)N1CCN(C(=O)c2ccc3ccc(N4CCN(S(C)(=O)=O)CC4)n3c2)CC1`, the PXC50 is, setting by setting: (BOTTOM 3.542001412, HILLSLOPE 2.454286416, MAX_EFFECT 62.83018868, TOP 64.11209582) 4.91; (BOTTOM 3.854741042, HILLSLOPE 2.302398718, MAX_EFFECT 55.70776256, TOP 55.14895524) 4.97.

Consider `CC(=O)N1CCCC(NC(=O)c2ccc3ccc(N4CCN(S(C)(=O)=O)CC4)n3c2)C1` (configuration not stated), for which the PXC50 is, setting by setting: (BOTTOM 3.656156878, HILLSLOPE 2.486754691, MAX_EFFECT 66.17915905, TOP 66.88204214) 4.81; (BOTTOM -4.526143978, HILLSLOPE 1.702686974, MAX_EFFECT 60.76555024, TOP 62.80104332) 5.

On to `O=C(c1c[nH]cn1)N1CCC(F)(F)C2(CCN(c3cnccn3)C2)C1` (configuration not stated), for which the PXC50 reads like this: (MAX_EFFECT 1.584507042) under 4; (MAX_EFFECT 3.800475059) under 4.

Consider `Cc1sc2nc(-c3cccnc3)nc(NCCN3CCOCC3)c2c1C`, for which the PXC50 is under 4 (MAX_EFFECT 3.015075377) and under 4 (MAX_EFFECT 4.668304668).

Regarding `OCCN1CCC(F)(F)C2(CCN(c3cnccn3)C2)C1` (configuration not stated), the PXC50 by setting is: (MAX_EFFECT 3.174603175) under 4; (MAX_EFFECT 14.57943925) under 4.

As for `Cc1c(C(=O)NC2CCCC2)ccc2ccc(N3CCN(S(C)(=O)=O)CC3)n12`, the PXC50 by setting is: (MAX_EFFECT 3.645833333) under 4; (MAX_EFFECT 10.0877193) under 4.

With `Cc1nc(N(C)CC(=O)N2CCCC2)c2c3c(sc2n1)CCCC3`, the PXC50 was under 4 (MAX_EFFECT 3.703703704) and under 4 (MAX_EFFECT 3.733333333).

Take `Cc1nc(N(C)CC(=O)NC2CC2)c2c3c(sc2n1)CCC3`: the PXC50 reads like this: (MAX_EFFECT 3.703703704) under 4; (MAX_EFFECT 5.866666667) under 4.

As to `CC(C)C[C@H](N)COc1ccccc1-c1ccnn1C`, the PXC50 is under 4 (MAX_EFFECT 4.572564612) and under 4 (MAX_EFFECT 5.733944954).

For `Cc1cc(C)n(C2=NC(NCCC(C)C)c3c(sc4c3CCCC4)N2)n1` (configuration not stated), the PXC50 is under 4 (MAX_EFFECT 4.798464491) and under 4 (MAX_EFFECT 13.23763955).
